aSyn 5UTR act – Activators via SNCA 5'UTR binding, MLPCN | AID 1814 | activity score, % (tested at 7.5 µM), hits read low | alpha-synuclein 5'UTR reporter, activators screen | actives 7.1% (n = 300,000); in the data active = activity score below about -60%
Active calls of the source: *. The list is a sample of the results.

c1ccc(-c2nc3nc4ccccc4nc3n2Cc2ccco2)cc1 was read as aSyn 5UTR act -106.3*.
`CCC(Sc1nc2ccccc2c(=O)[nH]1)C(=O)Nc1ccc(C(C)=O)cc1` (stereo unspecified) gave aSyn 5UTR act -79.1*.
For Cc1cc(C)nc(Sc2ccc3nnnn3n2)n1 the results were aSyn 5UTR act -72.4*.
Screening Cc1ccc2c(c1)c1nc3ccccc3nc1n2C returned aSyn 5UTR act -90.2*.
CCCCOC(=O)Nc1nc2ccccc2s1 was read as aSyn 5UTR act -252.5*.
O=C(O)c1ccc(N=Nc2c(O)[nH]c3ccc(Br)cc23)cc1 was read as aSyn 5UTR act -188.3*.
`O=C(Nc1ccc(Cl)cc1)c1sccc1-n1cccc1` gave aSyn 5UTR act -65.9*.
Screening CCOC(=O)c1c(C)[nH]c(C(=O)NCc2ccccn2)c1C returned aSyn 5UTR act -158.9*.
Cc1cc(=O)oc2cc(NC(=O)c3cccc(F)c3)ccc12 was read as aSyn 5UTR act -151.9*.
For CSc1cccc(CNC(=O)C2CCC(=O)N(Cc3cccc(C(F)(F)F)c3)C2)c1 (stereo unspecified) the results were aSyn 5UTR act -72.6*.
Screening Nc1ccc(N2CCCCC2)cc1N1CCCCC1 returned aSyn 5UTR act 84.6.
`Cc1nc2cc(-c3ccc(Cl)cc3)nn2c(C)c1CCC(=O)NC(C)c1ccc2c(c1)OCCO2` (stereo unspecified) gave aSyn 5UTR act 73.8.
Screening CCN(CC)c1ccc(NC(=O)c2ccccc2F)cc1 returned aSyn 5UTR act -410.5*.
`Cc1cc(C)n(-c2ccc(C(=O)Nc3nc4ccccc4s3)cc2)n1` gave aSyn 5UTR act -97.3*.
Screening O=C/C(=C\Nc1ccccn1)c1nc2ccccc2o1 returned aSyn 5UTR act -106.9*.
O=C(Nc1ccc(Cl)cc1Cl)c1ccc(Br)o1 was read as aSyn 5UTR act -123.6*.
For CCC(=O)N1N=C(c2c(-c3ccccc3)c3cc(Cl)ccc3[nH]c2=O)CC1c1ccco1 (stereo unspecified) the results were aSyn 5UTR act 42.5.
`c1ccc2c(c1)Cn1c-2nc2ccccc21` gave aSyn 5UTR act -124.0*.
Screening O=C(c1cc2c(s1)-c1ccccc1OC2)N1CCc2ccccc2C1 returned aSyn 5UTR act -89.0*.
CCOC(=O)c1nn(-c2ccc(Cl)cc2)cc1O was read as aSyn 5UTR act -124.3*.
For C=CCOc1ccc(CNc2nccs2)cc1 the results were aSyn 5UTR act -73.5*.
`COc1ccccc1NC(=O)C(=O)N/N=C/c1cccs1` gave aSyn 5UTR act -147.2*.
Screening O=[N+]([O-])c1cc(-c2nnc(C34CC5CC(CC(C5)C3)C4)o2)cc([N+](=O)[O-])c1 returned aSyn 5UTR act -96.6*.
`N/C(=N\OC(=O)Nc1ccccc1)c1ncc(C(F)(F)F)cc1Cl` gave aSyn 5UTR act -115.3*.
For CCCCN(C)C(=O)c1cc2cc3ccc(OC)cc3nc2o1 the results were aSyn 5UTR act -114.1*.
`Cc1cc(Cl)ccc1OCCCC(=O)N1CCCCC1` gave aSyn 5UTR act -100.5*.
Screening Oc1ccc(O)c(-c2cnns2)c1 returned aSyn 5UTR act -70.5*.
Cc1cc(C)n2cc(CSc3nc4ccccc4s3)nc2n1 was read as aSyn 5UTR act -107.1*.
For CCCCOc1ccc(-c2cn3ccccc3n2)cc1[N+](=O)[O-] the results were aSyn 5UTR act -129.1*.
`COc1ccc(C2NC(=S)NC3=C2CCCC3=C2SCCS2)cc1` (stereo unspecified) gave aSyn 5UTR act active.
Screening CCOc1ccc(/C=N/Nc2cc(C)nc(N3CCOCC3)n2)cc1 returned aSyn 5UTR act -104.8*.
Cn1cccc1/C=C1\CCC/C(=C\c2cccn2C)C1=O was read as aSyn 5UTR act -153.8*.
For COc1ccc(N2C3=[N+](CC2(C)O)c2ccccc2CC3)cc1 (stereo unspecified) the results were aSyn 5UTR act -110.4*.
For CCC(C(=O)Nc1ccc2c(c1)OCCO2)n1nnc2ccccc2c1=O (stereo unspecified) the results were aSyn 5UTR act -133.3*.
Screening Cc1cc(C(=O)CSc2nnnn2C)c(C)n1-c1ccc2c(c1)OCCO2 returned aSyn 5UTR act -125.5*.
`Cn1nc(C(=O)NC2CCCCC2)c2c1-c1ccccc1SC2` gave aSyn 5UTR act -98.0*.
`CC(C)CC(=O)Nc1ccc(C(=O)NNC(=S)NC(=O)C2CCCCC2)cc1` gave aSyn 5UTR act 66.6.
For Cc1ccc(-c2nc(-c3ccccn3)no2)cc1 the results were aSyn 5UTR act 99.3.
For COc1ccc(NC(=O)c2cc(-c3cc(C)ccc3O)n[nH]2)cc1Cl the results were aSyn 5UTR act -72.5*.
For CC1CCc2c(sc(NC(=O)C3CCCO3)c2C#N)C1 (stereo unspecified) the results were aSyn 5UTR act -114.4*.
`O=C(/C=C/c1ccco1)Nc1ccc(-c2nc3ccccc3[nH]2)cc1` gave aSyn 5UTR act 89.3.
`CC(C)Oc1ccc(C(=O)NC2CCCCC2)cc1` gave aSyn 5UTR act -91.2*.
`COc1cc2oc(-c3ccc(O)cc3)cc(=O)c2c(O)c1OC` gave aSyn 5UTR act -73.4*.
Screening O=[N+]([O-])c1cc(-c2n[nH]c(-c3ccccc3)n2)cc([N+](=O)[O-])c1 returned aSyn 5UTR act -75.8*.
`C/C(=N\NC(=O)c1ccc(Cl)c(Cl)c1)c1ccc(Br)s1` gave aSyn 5UTR act 90.6.
